# Publication PMC7862700, “An all-to-all approach to the identification of sequence-specific readers for epigenetic DNA modifications on cytosine”
# Legend:
# Test in all cases: DAPPL (digital affinity profiling via proximity ligation, sequencing); 10 mM Tris-HCl pH 7.5, 50 mM NaCl, 1 mM DTT, 4% glycerol, room temperature, 30 min; GST-TFs on glutathione beads, 16-mer random dsDNA library, 0.1% formaldehyde crosslink after washing; high values mean tight binding
# Conditions in all cases: protein: recombinant; tags: N-terminal GST; dsDNA, one strand shown
# [1] = biological target: T1, FLI1 (Homo sapiens, UniProt Q01543 1-452)
# T1 sequence: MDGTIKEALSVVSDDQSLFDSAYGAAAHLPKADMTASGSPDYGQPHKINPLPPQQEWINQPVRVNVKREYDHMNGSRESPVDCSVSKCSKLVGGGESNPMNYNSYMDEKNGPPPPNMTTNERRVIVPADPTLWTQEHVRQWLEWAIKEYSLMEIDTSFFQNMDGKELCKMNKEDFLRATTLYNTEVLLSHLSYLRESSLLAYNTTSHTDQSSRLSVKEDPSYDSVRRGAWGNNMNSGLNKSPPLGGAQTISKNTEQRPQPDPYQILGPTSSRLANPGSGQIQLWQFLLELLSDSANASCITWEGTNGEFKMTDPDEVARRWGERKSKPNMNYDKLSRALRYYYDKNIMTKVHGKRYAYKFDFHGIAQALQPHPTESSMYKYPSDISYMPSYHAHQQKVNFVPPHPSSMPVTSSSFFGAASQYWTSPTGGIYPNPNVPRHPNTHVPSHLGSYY
# Outline: (§1)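 Beads coated with glutathione captured GST-fused human transcription factors that had been expressed in yeast, and the factors were then given DNA barcodes and pooled with a tag-only sample. The pools were incubated with 200 nmole of a random double-stranded 16-mer DNA library in Tris/NaCl/DTT/glycerol buffer for 30 min at room temperature, washed, crosslinked with 0.1% formaldehyde and proximity-ligated with BsaI/T4 ligase at 37 °C for 1 h. PCR amplification and Illumina NextSeq500 sequencing came last. Binding signal is each hexamer's read frequency for a factor divided by its frequency for the tag-only sample.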
# [2] = biological target: T2, ELK1 (Homo sapiens, UniProt P19419 1-428)
# T2 sequence: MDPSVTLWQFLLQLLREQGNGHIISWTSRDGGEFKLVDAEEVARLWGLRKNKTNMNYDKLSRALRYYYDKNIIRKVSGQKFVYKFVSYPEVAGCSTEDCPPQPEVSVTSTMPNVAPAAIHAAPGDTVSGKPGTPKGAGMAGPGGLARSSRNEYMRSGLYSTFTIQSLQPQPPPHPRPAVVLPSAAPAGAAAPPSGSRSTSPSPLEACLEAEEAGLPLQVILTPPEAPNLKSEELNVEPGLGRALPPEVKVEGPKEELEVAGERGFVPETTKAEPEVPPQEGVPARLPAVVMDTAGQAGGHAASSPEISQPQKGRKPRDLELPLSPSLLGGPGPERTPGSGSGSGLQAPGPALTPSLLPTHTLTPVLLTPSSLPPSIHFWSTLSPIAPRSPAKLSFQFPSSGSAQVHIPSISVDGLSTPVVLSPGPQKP
# Outline: as §1
# [3] = biological target: T3, GABPA (Homo sapiens, UniProt Q06546 1-454)
# T3 sequence: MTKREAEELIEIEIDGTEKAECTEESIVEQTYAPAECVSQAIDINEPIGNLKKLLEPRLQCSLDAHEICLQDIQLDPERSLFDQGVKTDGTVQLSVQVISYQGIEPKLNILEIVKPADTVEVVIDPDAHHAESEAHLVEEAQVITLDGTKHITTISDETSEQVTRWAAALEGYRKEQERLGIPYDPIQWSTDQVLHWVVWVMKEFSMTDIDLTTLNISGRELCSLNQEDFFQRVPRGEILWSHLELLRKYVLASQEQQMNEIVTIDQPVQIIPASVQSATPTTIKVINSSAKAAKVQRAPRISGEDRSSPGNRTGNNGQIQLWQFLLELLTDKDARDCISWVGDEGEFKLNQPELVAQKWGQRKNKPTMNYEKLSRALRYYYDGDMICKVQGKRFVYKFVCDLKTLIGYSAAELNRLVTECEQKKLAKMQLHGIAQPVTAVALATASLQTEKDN
# Outline: as §1
# [4] = biological target: T4, ERG (Homo sapiens, UniProt P11308 1-479)
# T4 sequence: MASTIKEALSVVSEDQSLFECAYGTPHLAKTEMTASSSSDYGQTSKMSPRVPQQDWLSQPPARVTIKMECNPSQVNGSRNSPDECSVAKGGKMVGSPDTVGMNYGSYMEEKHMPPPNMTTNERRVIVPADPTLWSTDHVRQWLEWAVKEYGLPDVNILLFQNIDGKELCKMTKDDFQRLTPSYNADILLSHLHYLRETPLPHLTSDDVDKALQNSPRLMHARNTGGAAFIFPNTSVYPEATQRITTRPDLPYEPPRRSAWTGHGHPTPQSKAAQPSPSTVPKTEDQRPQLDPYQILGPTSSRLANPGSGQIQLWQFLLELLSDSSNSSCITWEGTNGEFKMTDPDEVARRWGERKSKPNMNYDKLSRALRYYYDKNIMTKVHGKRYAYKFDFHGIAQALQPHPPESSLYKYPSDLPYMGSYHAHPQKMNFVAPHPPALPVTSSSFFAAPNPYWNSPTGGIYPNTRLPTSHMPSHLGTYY
# Outline: as §1
# [5] = biological target: ELF1 (Homo sapiens, UniProt P32519 1-619)
# Outline: as §1
# [6] = biological target: T5, EHF (Homo sapiens, UniProt Q9NZC4 1-300)
# T5 sequence: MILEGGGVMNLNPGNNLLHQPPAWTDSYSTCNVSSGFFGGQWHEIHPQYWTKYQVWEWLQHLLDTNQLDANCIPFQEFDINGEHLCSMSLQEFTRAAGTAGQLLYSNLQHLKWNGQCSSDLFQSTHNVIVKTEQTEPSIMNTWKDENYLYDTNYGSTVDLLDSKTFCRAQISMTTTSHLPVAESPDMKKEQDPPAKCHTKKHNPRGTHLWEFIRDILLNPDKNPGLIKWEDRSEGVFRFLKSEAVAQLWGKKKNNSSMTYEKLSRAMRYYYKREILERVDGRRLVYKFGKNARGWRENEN
# Outline: as §1
# [7] = biological target: SPI1 (Homo sapiens, UniProt P17947 1-270)
# Outline: as §1
# [8] = biological target: SPIB (Homo sapiens, UniProt Q01892 1-262)
# Outline: as §1
# [9] = biological target: T6, ELK3 (Homo sapiens, UniProt P41970 1-407)
# T6 sequence: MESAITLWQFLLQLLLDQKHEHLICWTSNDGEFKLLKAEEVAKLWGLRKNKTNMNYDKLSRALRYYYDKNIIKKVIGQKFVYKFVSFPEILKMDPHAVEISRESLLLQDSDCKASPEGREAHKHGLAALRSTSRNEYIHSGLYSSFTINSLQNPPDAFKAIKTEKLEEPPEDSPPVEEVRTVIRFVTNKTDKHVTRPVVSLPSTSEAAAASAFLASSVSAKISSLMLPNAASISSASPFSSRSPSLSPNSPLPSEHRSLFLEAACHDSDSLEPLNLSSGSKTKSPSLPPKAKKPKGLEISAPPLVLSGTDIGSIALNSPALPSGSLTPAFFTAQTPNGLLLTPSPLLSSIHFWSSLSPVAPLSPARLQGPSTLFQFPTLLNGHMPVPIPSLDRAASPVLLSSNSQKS
# Outline: as §1
# Sequence of SPIB (Q01892 whole entry): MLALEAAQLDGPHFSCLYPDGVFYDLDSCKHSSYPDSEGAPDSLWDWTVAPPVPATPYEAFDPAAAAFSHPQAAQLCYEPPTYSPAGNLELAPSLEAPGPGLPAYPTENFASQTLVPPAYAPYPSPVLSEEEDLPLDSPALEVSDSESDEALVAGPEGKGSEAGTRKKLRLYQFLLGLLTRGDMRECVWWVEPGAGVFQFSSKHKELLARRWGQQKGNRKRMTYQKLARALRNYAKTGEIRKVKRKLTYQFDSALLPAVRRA
# Sequence of ELF1 (P32519 whole entry): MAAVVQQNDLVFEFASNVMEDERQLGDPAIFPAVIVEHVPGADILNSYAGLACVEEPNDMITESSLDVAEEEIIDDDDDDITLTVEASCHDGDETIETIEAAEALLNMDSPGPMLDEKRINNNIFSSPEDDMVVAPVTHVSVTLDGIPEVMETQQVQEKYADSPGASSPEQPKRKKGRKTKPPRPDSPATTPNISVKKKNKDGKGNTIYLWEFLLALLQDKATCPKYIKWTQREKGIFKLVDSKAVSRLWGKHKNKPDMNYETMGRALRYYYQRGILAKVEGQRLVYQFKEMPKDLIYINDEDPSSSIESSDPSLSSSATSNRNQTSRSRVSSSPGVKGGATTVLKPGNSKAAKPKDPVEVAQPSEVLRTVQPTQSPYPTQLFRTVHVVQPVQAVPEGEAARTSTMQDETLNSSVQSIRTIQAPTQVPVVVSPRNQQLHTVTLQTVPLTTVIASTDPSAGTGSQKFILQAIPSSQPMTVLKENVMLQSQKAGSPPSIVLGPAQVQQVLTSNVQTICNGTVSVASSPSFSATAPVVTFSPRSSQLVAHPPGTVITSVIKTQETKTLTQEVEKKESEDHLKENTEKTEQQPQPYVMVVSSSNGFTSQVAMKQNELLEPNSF
sequence,measurement,setting,value
ACTAAC,binding signal,[1],"1.21 fold enrichment (6-mer frequency, TF over GST control)"
same,binding signal,[2],"1.3 fold enrichment (6-mer frequency, TF over GST control)"
same,binding signal,[3],"1.26 fold enrichment (6-mer frequency, TF over GST control)"
same,binding signal,[4],"1.32 fold enrichment (6-mer frequency, TF over GST control)"
same,binding signal,[5],"1.3 fold enrichment (6-mer frequency, TF over GST control)"
same,binding signal,[6],"1.27 fold enrichment (6-mer frequency, TF over GST control)"
same,binding signal,[7],"1.33 fold enrichment (6-mer frequency, TF over GST control)"
same,binding signal,[8],"1.24 fold enrichment (6-mer frequency, TF over GST control)"
same,binding signal,[9],"1.25 fold enrichment (6-mer frequency, TF over GST control)"
